High-throughput results as filed in PubChem BioAssay.
Dicer processing = blocks human Dicer maturation of pre-miR-21 | Q9UPY3 | cat-ELCCA pre-miR-21 Dicer processing, chemiluminescence; hits give high values | z-score at 25 µM | actives 6% (n = 47,000) | AID 1347074; in the data active means z-score above about 3, passing the limit was not always enough;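 further: plate controls were vehicle for no effect and no enzyme for full effect; higher signal means more uncleaved substrate so more Dicer inhibition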
The depositor's hits bear a star. This excerpt belongs to a sample that is enriched for hits.

SMILES | Dicer processing
Cc1onc(-c2c(Cl)cccc2Cl)c1C(=O)NC(=S)N=S(C)(=O)c1ccccc1 (stereo unspecified) | -0.24
O=c1[nH][nH]c(=O)n1CCCc1cc2cccc3ccc4cccc1c4c32 | 3.7*
COc1ccc(C2C3C(=O)N(Cc4ccccc4)C(=O)C3ON2c2ccccc2)cc1 (stereo unspecified) | 0.46
Cc1ccn2cc(-c3cccc(S(=O)(=O)N4CCCC(C)C4)c3)nc2c1 (stereo unspecified) | -0.13
COc1ccc(NC(=O)Nc2nnc(-c3ccncc3)s2)cc1 | 4.2*
O=C(CSc1nc2ccccc2s1)Nc1ccc(Cl)cc1 | 0.57
CCOC(=O)c1c(C)csc1NC(=O)CSc1ccc(Cl)cc1 | 0.16
CCn1cc(C(=O)O)c(=O)c2cc(F)c(N3CCN(C)CC3)cc21 | 3
COc1ccccc1Oc1nc2c(c(=O)n(Cc3ccc(Cl)c(Cl)c3)c(=O)n2C)n1C | 0.04
Cc1nn(-c2ccccc2)c2c1C1(C)CC(C)(O2)c2c(C)nn(-c3ccccc3)c2O1 | -8.8
CC(=O)OCC12CC=C(C)C(C1)C(c1ccccc1OC(C)=O)OC2 (stereo unspecified) | 0.85
CC1=C(C#N)C(c2cccc(F)c2)C2=C(CCCC2=O)N1 (stereo unspecified) | 4.7*
O=C(O)c1cccc(-c2cccc(C(=O)O)c2)c1 | 6.2*
CC(Nc1ccc(C(F)(F)F)cc1[N+](=O)[O-])c1ccccc1 (stereo unspecified) | 1
CC1CCCC(C)N1C(=O)Cn1cc(C(=O)C2CCCCC2)c2ccccc21 (stereo unspecified) | -4.1
CSc1ccc(C2C3=C(CC(C)(C)CC3=O)Nc3cc4c(cc32)OCO4)cc1 (stereo unspecified) | 5.1*
Cc1nnc(NC(=O)C2c3ccccc3Oc3ccccc32)s1 | 4.9*
CCOC(=O)Nc1c(C(=O)OCC)[nH]c2ccc(OC)cc12 | 5.2*
CCSc1nc(N2CCCC2)c2c(c1C#N)CC(C)(C)OC2 | 1.9
CCCCSC1=C(C#N)C(=O)NC(CCC)S1 (stereo unspecified) | 5.4*
COc1ccc(-c2n[nH]c(=S)n2-c2cccc(C(F)(F)F)c2)cc1 | -0.41
COC(=O)C1c2ccccc2Oc2ccccc21 | -0.31
CNC(=O)C(C)NC(=O)OC(C)(C)C (stereo unspecified) | 0.96
Clc1ccc(-c2nnc3ccc4ccccc4n23)cc1 | -2.8
CSC1=N/C(=C\c2ccccc2Cl)C(=O)N1Cc1ccc(Cl)cc1 | -1.1
SMILES | Dicer processing
Cc1ccc2nc(CCCC(=O)O)[nH]c2c1 | 3.6*
Cc1cc(N2CCOCC2)nc(N2CCOCC2)n1 | 0.53
C#CC(C)(C)NS(=O)(=O)c1ccc(F)cc1 | -0.55
CCOc1ccc2c(c1)C(C)CC(C)(C)N2C(=O)NC1CCCCC1 (stereo unspecified) | 1.6
O=C(Nc1ccc(Sc2ccccc2)nc1Sc1ccccc1)c1cccs1 | -0.73
O=c1oc(-c2cccs2)nc2sc3c(c12)CCCCC3 | 0.26
Cc1nc2ccccn2c1-c1ccnn1C(=O)c1ccc(C(F)(F)F)cc1 | 1
Cc1nc(C)c(C(=O)NNC(=O)c2ccc(C(F)(F)F)cc2)s1 | -0.39
Cc1cc(C)c2c(n1)sc1c(=O)n(Cc3ccccc3Cl)cnc12 | -0.79
CS(=O)c1sc(C#N)c2c1C(=O)CCC2 (stereo unspecified) | -1.7
Cc1ccc2nc(Cc3ccc4nc(N)sc4c3)oc2c1 | 4.7*
Cc1ccc(CNc2nc3ccccc3n2CCN2CCOCC2)cc1 | 1.6
O=C1CCC(c2ccccc2)=NN1c1ccc([N+](=O)[O-])cc1 | -0.67
O=[N+]([O-])c1ccc(N/N=C/c2ccc(Cl)cc2)nc1 | 1.6
O=C1c2ccccc2C(=O)N1CN1CCSCC1 | 0.66
O=C(Nc1nc2ccccc2n1CCN1CCOCC1)c1cccc([N+](=O)[O-])c1 | 0.22
CC(=O)Oc1ccc(N2C(=O)C3CC(C)=C(C)CC3C2=O)cc1 (stereo unspecified) | -0.08
CC1=C(C(=O)OCC(C)C)C(c2ccc(F)cc2)C2=C(CC(c3ccccc3)CC2=O)N1 (stereo unspecified) | 0.98
O=C1C2CC=CCC2C(=O)N1c1cccc(N2C(=O)C3CC=CCC3C2=O)n1 (stereo unspecified) | 0.48
CCOC(=O)C(C)NC(=O)C1CCC(c2ccc(Cl)cc2)CC1 (stereo unspecified) | 2.1
CCCCNC(=O)n1nccc1-c1sc(-c2cccs2)nc1C | 0.78
COC(=O)c1sc2ccccc2c1Cl | -0.81
C=CCNC(=O)CSc1nnc(CSc2cccs2)n1C | 0.48
O=C(c1nn2c(C(F)(F)F)cc(-c3ccccc3)nc2c1Cl)N1CCOCC1 | -0.1
COc1ccc(NC(=O)CSc2c(Cl)c(Cl)cc(Cl)c2Cl)cc1 | 0.57
SMILES | Dicer processing
CCN(CC)CC(O)Cn1ccc2ccccc21 (stereo unspecified) | -0.44
Oc1ccccc1-c1nc(-c2ccccc2)no1 | 0.04
O=C(OCCN1CCCCC1)c1cccs1 | 3.7*
COc1ccccc1CC(=O)Nc1ccc2ccccc2n1 | -0.4
Cc1[nH][nH]c(=O)c1C(c1cccc(O)c1)c1c(C)[nH][nH]c1=O | -6
N#CCCn1nc(-c2ccccc2)cc1NS(=O)(=O)c1ccc(Cl)c(Cl)c1 | -0.37
CC(C)OC(=O)Cn1cnc([N+](=O)[O-])n1 | -0.76
COc1ccc(C(C)=O)cc1CO/N=C1\CSCc2ccccc21 | -4.1
COC(=O)c1cc(Cl)ccc1Oc1ccc([N+](=O)[O-])c(Oc2ccc(Cl)cc2C(=O)OC)n1 | -0.75
CCOC(=O)c1cc(-c2ccccc2)sc1NC(=O)Nc1ccc(Cl)cc1 | -1.7
